# Data from PubChem BioAssay AID1963315 (National Center for Advancing Translational Sciences (NCATS), 2024).
# Results filed as inconclusive are left out. Values without a mark were called inactive. Calls of active or inactive are those of the source. The call rests on the fitted dose curve.
# Target: Tyrosine-protein kinase ABL1 (Homo sapiens) (UniProt P00519)
# Assay: ABL1 kinase (ABL1-N-HiBiT) SDR gain of signal screen
# Details: Purified ABL1-N-HiBiT enzyme, Nano-Glo HiBiT luminescence, 30 min compound incubation; series mostly up to 32.9 µM; activity change, gain of signal: at the top concentration
# Outline: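 ABL1-N-HiBiT at 10 nM final in ATP-free buffer, preincubated with compounds 30 min at room temperature in the dark; Nano-Glo HiBiT reagent added, 10 min further incubation, luminescence read for gain of signal versus DMSO.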
# Tyrosine-protein kinase ABL1 (Homo sapiens), sequence (P00519 whole entry, looked up): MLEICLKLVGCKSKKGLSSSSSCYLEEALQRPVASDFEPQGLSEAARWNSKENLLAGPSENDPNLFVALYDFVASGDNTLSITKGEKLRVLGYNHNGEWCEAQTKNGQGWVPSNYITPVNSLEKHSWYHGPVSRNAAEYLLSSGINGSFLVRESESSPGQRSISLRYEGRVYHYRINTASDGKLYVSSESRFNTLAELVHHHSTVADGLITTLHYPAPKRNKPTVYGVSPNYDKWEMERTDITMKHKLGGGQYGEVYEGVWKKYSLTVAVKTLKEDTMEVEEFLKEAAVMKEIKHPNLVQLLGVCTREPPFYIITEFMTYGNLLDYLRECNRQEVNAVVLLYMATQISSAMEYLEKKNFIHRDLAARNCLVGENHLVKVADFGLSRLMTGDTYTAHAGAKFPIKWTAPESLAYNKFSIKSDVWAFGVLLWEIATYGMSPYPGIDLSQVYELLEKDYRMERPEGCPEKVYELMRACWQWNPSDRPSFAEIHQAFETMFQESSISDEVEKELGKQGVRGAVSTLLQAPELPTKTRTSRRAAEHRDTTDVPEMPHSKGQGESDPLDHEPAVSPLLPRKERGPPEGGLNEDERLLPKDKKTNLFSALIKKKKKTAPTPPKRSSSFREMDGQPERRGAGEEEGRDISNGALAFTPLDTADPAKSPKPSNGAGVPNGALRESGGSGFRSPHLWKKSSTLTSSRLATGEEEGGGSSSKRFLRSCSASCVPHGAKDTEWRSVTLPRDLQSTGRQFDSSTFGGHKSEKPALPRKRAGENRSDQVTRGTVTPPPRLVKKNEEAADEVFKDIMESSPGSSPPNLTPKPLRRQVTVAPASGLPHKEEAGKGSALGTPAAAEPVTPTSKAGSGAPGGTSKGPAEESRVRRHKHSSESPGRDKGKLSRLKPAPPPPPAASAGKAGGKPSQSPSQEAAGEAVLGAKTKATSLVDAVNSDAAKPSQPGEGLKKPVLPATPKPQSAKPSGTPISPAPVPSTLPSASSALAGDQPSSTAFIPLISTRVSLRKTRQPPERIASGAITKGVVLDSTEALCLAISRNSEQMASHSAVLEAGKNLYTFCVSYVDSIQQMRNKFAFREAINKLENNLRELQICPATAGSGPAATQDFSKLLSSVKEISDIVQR
Structure (SMILES),Potency,"activity change, gain of signal [%]"
c1ccc2c(-c3cnn4cc(-c5ccc(N6CCNCC6)cc5)cnc34)ccnc2c1,0.148 µM (active),
Cn1sc(=O)n(Cc2ccccc2)c1=O,,-4.94
COC(=O)Nc1ccc(-c2nc(N3CCOCC3)c3cnn(C4CCN(C(=O)OC)CC4)c3n2)cc1,,1.9
FC(F)(F)c1ccc(/C=C/c2nc(COc3ccc(CCCCn4ccnn4)cc3)co2)cc1,,-2.47
Cc1nc(NC(=O)N2CCC[C@H]2C(N)=O)sc1-c1ccnc(C(C)(C)C(F)(F)F)c1,2.09 µM (active),
COc1ccc(S(=O)(=O)N(C(C)=O)c2ccccc2/C=C/c2cc[n+]([O-])cc2)cc1,,7.6
CCCCNc1ncc2c(-c3ccc(S(=O)(=O)N4CCOCC4)cc3)nn(C3CCC(O)CC3)c2n1 (stereo unspecified),1.52 µM (active),
CC(C)(NS(=O)(=O)c1ccc2c(Cl)cnc(N=C(N)N)c2c1)C(=O)O,,-29.5
O=C(NOCC(O)CO)c1cc(Br)c(F)c(F)c1Nc1ccc(I)cc1F (stereo unspecified),,-2.82
CCN1CCN(Cc2ccc(NC(=O)c3ccc(C)c(NC(=O)c4cncc(-c5cccs5)c4)c3)cc2C(F)(F)F)CC1,0.00522 µM (active),
O=c1c(O)c(-c2ccc(O)c(O)c2)oc2cc(O)cc(O)c12,8.31 µM (active),
COc1ccc(-n2c(C)c([N+](=O)[O-])c3ccc(O)cc32)cc1,,11.4
CCCS(=O)(=O)Nc1ccc(F)c(C(=O)c2c[nH]c3ncc(Cl)cc23)c1F,9.32 µM (active),
NC1(C(=O)N[C@@H](CCO)c2ccc(Cl)cc2)CCN(c2ncnc3[nH]ccc23)CC1,,13.9
COc1cc(N2CCOCC2)ccc1Nc1ncc(Cl)c(Nc2ccccc2NS(C)(=O)=O)n1,5.4 µM (active),
O=C1C(c2c(O)[nH]c3ccccc23)=Nc2ccccc21,,-1.14
COc1cc2ncnc(Oc3cccc(NC(=O)Nc4cc(C(C)(C)C(F)(F)F)on4)c3)c2cc1OC,0.234 µM (active),
COc1cc(N2CCC(O)CC2)ccc1Nc1nc(Nc2ccccc2S(=O)(=O)C(C)C)c2[nH]cnc2n1,10.8 µM (active),
Cc1[nH]c2ccccc2c1C1=C(NCCc2ccc(F)cc2)C(=O)N(C)C1=O,,-9.98
COc1ccccc1-c1c[nH]c2ncc(-c3cncc(C(=O)N(C)C)c3)cc12,0.00304 µM (active),
C=CC(=O)Nc1cccc(Oc2nc(Nc3ccc(N4CCN(C)CC4)cc3OC)ncc2Cl)c1,,10.9
